Screening data: PubChem BioAssay, The Scripps Research Institute Molecular Screening Center
Rows were chosen to be rich in hits. Some 1.8% of all compounds tested hit in one or more screens of this group.
LYPLA1 counter: blocks human lysophospholipase 1, a PME1 counter-screen; recombinant LYPLA1, FP-Rh probe fluorescence polarization; inhibition, % at 5.9 µM; actives 0.16% (n = 320,000); AID 2174;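 active means inhibition above the mean of all tested compounds plus 3 SD, set per campaign, cut at about 14% in these data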;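 further: inhibitors block serine hydrolase probe labeling of LYPLA1 so polarization falls; 0% = enzyme with DMSO and 100% = wells lacking LYPLA1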
PAD4 FP inh: PAD4 (human) enzyme inhibition | recombinant PAD4, RCA probe fluorescence polarization | actives 0.41% (n = 330,000) | AID 485272 | Q9UM07 | inhibition, % at 6.36 µM;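 active means percent inhibition above a cutoff equal to the mean of all tested compounds plus 3 SD, cut at about 15% in these data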;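 further: 0% = PAD4 with RCA probe and DMSO and 100% = probe without PAD4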
PME-1 inh: blocks human protein phosphatase methylesterase 1; Q9Y570; recombinant PME-1, FP-Rh probe fluorescence polarization; inhibition, % at 5.9 µM; actives 0.53% (n = 320,000); AID 2130;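 active means inhibition above the campaign mean of all compounds plus 3 SD, cut at about 26% in these data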;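 further: competitive labeling of PME-1 active site by serine hydrolase directed probe; 0% = PME-1 with DMSO and 100% = wells lacking PME-1 enzyme; inhibitors block probe labeling so polarization falls and inhibition rises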
Target sequence (Q9Y570 whole entry, looked up): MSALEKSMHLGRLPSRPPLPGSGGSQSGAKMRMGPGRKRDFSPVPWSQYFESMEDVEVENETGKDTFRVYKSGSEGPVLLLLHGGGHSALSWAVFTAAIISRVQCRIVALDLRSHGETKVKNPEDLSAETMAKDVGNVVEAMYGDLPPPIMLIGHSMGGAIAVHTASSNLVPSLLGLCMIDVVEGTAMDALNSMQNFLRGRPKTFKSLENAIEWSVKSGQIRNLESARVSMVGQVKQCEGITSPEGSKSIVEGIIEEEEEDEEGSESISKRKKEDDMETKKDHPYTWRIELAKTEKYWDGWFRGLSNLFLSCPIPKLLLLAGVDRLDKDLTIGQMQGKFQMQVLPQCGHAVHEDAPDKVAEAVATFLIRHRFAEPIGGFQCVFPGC
Fam108B counter: blocks mouse Fam108B hydrolase in RBBP9 counter-screen. recombinant Fam108B, FP-Rh probe fluorescence polarization. inhibition, % at 9.51 µM. actives 0.33% (n = 300,000);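 active means inhibition above the screen mean inhibition plus 3 SD, computed separately per campaign, cut at about 18% in these data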;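 further: inhibitors lower polarization as less probe binds the enzyme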
LYPLA2 counter: blocks human lysophospholipase 2, a PME1 counter-screen | O95372 | inhibition, % at 5.9 µM | recombinant LYPLA2, FP-Rh probe fluorescence polarization | actives 0.38% (n = 320,000);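 active means inhibition above the screen-wide mean plus 3 SD, limit set per campaign, cut at about 26% in these data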;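 further: 0% = LYPLA2 with DMSO and 100% = wells lacking LYPLA2 enzyme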
Target sequence (O95372 whole entry, looked up): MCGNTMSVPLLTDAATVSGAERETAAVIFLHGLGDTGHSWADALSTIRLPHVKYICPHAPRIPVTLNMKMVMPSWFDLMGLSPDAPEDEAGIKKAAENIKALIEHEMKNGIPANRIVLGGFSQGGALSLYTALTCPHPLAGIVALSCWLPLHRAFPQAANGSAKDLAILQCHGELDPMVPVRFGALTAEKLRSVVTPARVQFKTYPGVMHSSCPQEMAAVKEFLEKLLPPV
GSTO1 inh: blocks human GSTO1 in RBBP9 counter-screen. recombinant GSTO1, activity-based probe fluorescence polarization. inhibition, % at 5.96 µM. actives 1.1% (n = 300,000). AID 1974;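 active means inhibition above the campaign mean inhibition plus 3 SD, cut at about 35% in these data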;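 further: 0% = GSTO1-1 with DMSO and 100% = wells lacking GSTO1-1 enzyme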
LYPLA2 conf: LYPLA2 (human) inhibition, confirmation counter-screen; recombinant LYPLA2, FP-Rh probe fluorescence polarization; shares compounds with LYPLA2 counter; actives 72% (n = 1,100); AID 2232; inhibition, % at 5.9 µM;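 active means mean inhibition across replicates above the hit cutoff set in the primary screen, cut at about 26% in these data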;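 further: blocked labeling of the enzyme by serine hydrolase FP-Rh probe lowers polarization; 0% = enzyme with DMSO and 100% = wells lacking LYPLA2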
LYPLA2 ABPP: inhibitors of human LYPLA2 | shares compounds with LYPLA2 counter | rhLYPLA2 in mouse brain proteome, gel ABPP FP-Rh | actives 30% (n = 150) | inhibition, % at 20 µM;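 active means inhibition of LYPLA2 enzyme probe labeling above about 50%, limit read from the data; inactive means inhibition below that limit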;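 further: loss of FP-Rh probe labeling of the LYPLA2 gel band measured as band density; 0% = DMSO only control band and 100% = blank gel background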
The depositor's hits bear a star; x = no result given.

SMILES	LYPLA1 counter	PAD4 FP inh	PME-1 inh	Fam108B counter	LYPLA2 counter	GSTO1 inh	LYPLA2 conf	others
Cc1cccc(NC(=O)CN2CCN(C(=O)c3c(C)nn(Cc4ccccc4)c3C)CC2)c1C	-1	0	0	x	6	x	x
CCN(CC)CCN1C(=O)c2ccccc2NC1c1ccc(Br)cc1 (centres undefined)	-1	-1	-6	4	28*	1	-3
O=C(NCCN1CCCC1)c1ccccc1Cl	-3	3	5	2	4	2	x
CCOC(=O)N1CCN(C(=O)c2ccc(Cn3c(=S)[nH]c4cc(C(=O)OC)ccc4c3=O)cc2)CC1	3	-2	-5	-2	29*	4	19
CC1=CC(C)(C)Nc2ccc(OC(=O)C(Cc3ccccc3)N3C(=O)c4ccccc4C3=O)cc21 (centres undefined)	-5	-4	2	7	-3	-1	x
COc1ccc(OCCOc2ccc(S(=O)(=O)N3CCCC3)cc2[N+](=O)[O-])cc1	-2	2	7	x	30*	x	30*
Cc1ccc2c(c1)c1nc3ccccc3nc1n2C	-1	-1	-10	-1	0	-2	x
CC(=O)Nc1ccc(NC(=O)Cn2nc([N+](=O)[O-])c(Br)c2C)cc1	2	0	-7	4	4	1	x
COc1ccc(C(=O)CSc2nnc(-c3ccc(C)cc3)o2)cc1	-3	2	1	-3	-1	13	x
Nc1nonc1-n1nnc(C(=O)N/N=C/c2ccc(OCc3ccccc3F)cc2)c1CNc1ccccc1	-5	-3	-5	-4	6	-4	x
N#Cc1ccc(CN2CCN(C(=O)Cn3nc(C(N)=O)c4ccccc4c3=O)CC2)cc1	0	8	-1	-2	29*	0	14
O=C(CSc1ccc(Cl)cc1)N1CCN(c2ccc([N+](=O)[O-])cc2Cl)CC1	1	6	-2	-1	31*	-2	10
CCCC(=O)c1ccc(N2CCN(C(=O)c3ccc(Br)cc3)CC2)c(F)c1	3	-2	2	1	39*	-4	70*	LYPLA2 ABPP=8
CCc1nnc(NS(=O)(=O)c2ccc(NC(=S)NC(=O)/C=C/c3ccc([N+](=O)[O-])cc3)cc2)s1	1	-2	-4	-2	67*	-15	77*	LYPLA2 ABPP=37
COc1ccccc1N1CCN(c2ncnc3sc(C(=O)NCC4CCCO4)c(C)c23)CC1 (centres undefined)	-3	3	1	1	-6	3	x
COc1cc(NC(=O)CN2C(=O)CSc3ccc(S(=O)(=O)N4CCCC4)cc32)cc(OC)c1	5	-1	9	2	28*	7	25
Cc1ncc([N+](=O)[O-])n1CC(=O)Nc1ccccc1	-1	-6	-10	-6	32*	-1	38*
O=C(O)CN1C(=O)/C(=C\c2cc(Br)ccc2OCc2ccc([N+](=O)[O-])cc2)SC1=S	2	-5	15	13	62*	-2	64*
O=C(c1cc(COc2ccc(F)cc2F)on1)N1C[C@H]2CC[C@H]1C2	2	-3	1	1	27*	2	1
O=C1N=C(N2CCN(c3ccccc3)CC2)S/C1=C/c1cccs1	3	3	6	-1	34*	6	38*
O=C(O)c1ccc(N=Cc2nc(-c3ccco3)oc2O)cc1	1	-3	5	7	31*	7	37*
Oc1ccc(N2CCN(c3ccnc4cc(Cl)ccc34)CC2)cc1	1	-2	-1	3	9	18	x
Cc1cc(C)cc(NC(=O)CCCN2C(=O)C(c3ccccc3)Oc3cccnc32)c1 (centres undefined)	-4	0	-2	-1	-11	-2	x
COc1cc(/C=C2\CCc3ccccc3C2=O)cc(OC)c1OC	3	0	2	4	27*	0	18
CCOC(=O)N1CC=C2C(C#N)=C(N)C(C#N)(C#N)[C@H](c3ccc(OCC)c(OCC)c3)[C@H]2C1	0	0	18	5	0	2	x
SMILES	LYPLA1 counter	PAD4 FP inh	PME-1 inh	Fam108B counter	LYPLA2 counter	GSTO1 inh	LYPLA2 conf	others
CS(=O)(=O)Nc1ccc(N2CCN(c3ccc(C(F)(F)F)cn3)CC2)nc1	8	-2	2	3	84*	-2	83*	LYPLA2 ABPP=72*
COc1cccc(NC(=O)CN2C(=O)CSc3ccc(S(=O)(=O)N4CCOCC4)cc32)c1	0	-1	3	-2	49*	3	45*
COc1cccc(-c2cc(C(=O)Nc3c(C)nn(Cc4ccccc4)c3C)no2)c1	8	-3	2	1	56*	-2	45*
O=C(NC(=S)NN1CCCCC1c1cccnc1)c1ccc(Cl)cc1Cl (centres undefined)	-1	-3	-1	-1	-3	7	x
COc1ccc(N2CCN(C(=O)c3ccc(Cn4c(=S)[nH]c5ccc(N6CCOCC6)cc5c4=O)cc3)CC2)cc1	4	-6	3	13	75*	5	72*	LYPLA2 ABPP=33
O=C(Nc1ccc(N2CCN(C(=O)c3ccco3)CC2)cc1)c1cc(Br)ccc1Cl	7	1	11	x	44*	x	49*
CC(=O)c1ccc(N2CCN(C(=O)CCCn3c(=O)[nH]c4ccsc4c3=O)CC2)cc1	8	3	-5	-3	51*	1	56*	LYPLA2 ABPP=16
O=C(C1CCN(c2ncnc3c2nc2n3CCCCC2)CC1)N1CCN(c2cccc(Cl)c2)CC1	6	-4	-1	6	34*	-12	26*
COCCN(C(=S)Nc1cc(C)cc(C)c1)C(C)c1ccco1 (centres undefined)	0	3	-1	-2	0	1	x
CN1CCN(c2ccc(NC(=O)c3ccc(C(F)(F)F)cc3)cn2)CC1	-2	-1	-1	2	-1	1	x
COc1cc(C2Oc3cc(C4Oc5cc(O)cc(O)c5C(=O)C4O)ccc3OC2CO)ccc1O (centres undefined)	10	7	-2	2	60*	8	69*	LYPLA2 ABPP=75*
CCCn1c(N)c(N2CCCCC2)c(=O)n(CC(=O)Nc2cccc(S(=O)(=O)N(C)C)c2)c1=O	x	4	x	x	x	x	x
O=C1C(NS(=O)(=O)c2ccccc2)=C(N2CCN(c3ccc(F)cc3)CC2)C(=O)c2ccccc21	1	-4	5	5	6	20	x
CN(CCC#N)C(=O)c1cc2c(Cl)nc3ccccc3c2s1	1	1	1	3	1	-6	x
